# Reference: PubChem BioAssay (NCI)
# Values joined by “and” are separate entries in the source; they are usually repeats but may differ in a detail not shown here. Equal values may be shown once. About 83,000 compounds went through this panel and 20% of them were active in at least one assay; those are over-represented in the sample as a whole.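 A percent growth of 40 corresponds to 60% growth inhibition; 0 means no net growth; -100 means all cells died. Active threshold: below 10.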 Active and inactive are the calls of the source.
# Tests used:
# Experiment in all cases: NCI-60 one-dose screen, 48 h (100 = growth as untreated, 0 = no growth, -100 = all killed)
# [1] = system: NCI-H23 lung
# [2] = system: NCI-H226 lung
# [3] = system: NCI-H322M lung
# [4] = system: HOP-62 NSCLC
# [5] = system: NCI-H460 lung; conditions: 10 µM unless noted
# [6] = system: HOP-92 NSCLC
# [7] = system: NCI-H522 lung; conditions: 10 µM unless noted
# [8] = system: A549/ATCC NSCLC
# [9] = system: 786-0 renal
# [10] = system: COLO 205 colon
# [11] = system: DU-145 prostate
# [12] = system: K-562 leukemia
# [13] = system: MALME-3M melanoma
# [14] = system: MDA-MB-231 breast
# [15] = system: RXF 393 renal
# [16] = system: SF-268 CNS
# [17] = system: SF-295 CNS
# [18] = system: SF-539 CNS
# [19] = system: UACC-257 melanoma; conditions: 10 µM unless noted
# [20] = system: M14 melanoma
smiles,measurement,setting,value
CCN(CC)CCOc1ccc(-c2nc3cc(Cl)ccc3s2)cc1,growth,[1]; 10 µM unless noted,-53.6% (active)
same,growth,[2]; 10 µM unless noted,65.2% (inactive)
same,growth,[3]; 10 µM unless noted,28.3% (inactive)
same,growth,[4]; 10 µM unless noted,-66.6% (active)
same,growth,[5],-64.6% (active)
same,growth,[6]; 10 µM unless noted,19.3% (inactive)
same,growth,[7],-39.5% (active)
same,growth,[8]; 10 µM unless noted,-1.04% (active)
same,growth,[9]; 10 µM unless noted,29.5% (inactive)
same,growth,[10]; 10 µM unless noted,-73.9% (active)
same,growth,[11]; 10 µM unless noted,12% (inactive)
same,growth,[12]; 10 µM unless noted,-99.1% (active)
same,growth,[13]; 10 µM unless noted,28.7% (inactive)
same,growth,[14]; 10 µM unless noted,-44.8% (active)
same,growth,[15]; 10 µM unless noted,29.8% (inactive)
same,growth,[16]; 10 µM unless noted,16.5% (inactive)
same,growth,[17]; 10 µM unless noted,-71.5% (active)
same,growth,[18]; 10 µM unless noted,-15.5% (active)
same,growth,[19],-36.2% (active)
same,growth,[20]; 10 µM unless noted,-75.4% (active)
Nc1ncnc2c1ncn2C1OC(CO)C(O)C1O (stereo unspecified),growth,[1]; 10 µM unless noted,111% (inactive) and 93.6% (inactive) and 103% (inactive)
same,growth,[2]; 10 µM unless noted,105% (inactive) and 82.7% (inactive) and 103% (inactive)
same,growth,[3]; 10 µM unless noted,114% (inactive) and 60.9% (inactive) and 111% (inactive)
same,growth,[4]; 10 µM unless noted,120% (inactive) and 93.4% (inactive) and 95% (inactive)
same,growth,[5],113% (inactive) and 43.4% (inactive) and 103% (inactive)
same,growth,[6]; 10 µM unless noted,93.4% (inactive) and 100% (inactive) and 89.5% (inactive)
same,growth,[7],106% (inactive) and -20.2% (active) and 110% (inactive)
same,growth,[8]; 10 µM unless noted,106% (inactive) and 97.7% (inactive)
same,growth,[9]; 10 µM unless noted,104% (inactive) and 73.7% (inactive) and 100% (inactive)
same,growth,[10]; 10 µM unless noted,121% (inactive) and 100% (inactive)
same,growth,[11]; 10 µM unless noted,116% (inactive) and 47.5% (inactive) and 106% (inactive)
same,growth,[12]; 10 µM unless noted,93.5% (inactive) and 26.1% (inactive) and 116% (inactive)
same,growth,[13]; 10 µM unless noted,147% (inactive) and 107% (inactive) and 128% (inactive)
same,growth,[14]; 10 µM unless noted,122% (inactive) and 52.5% (inactive) and 113% (inactive)
same,growth,[15]; 10 µM unless noted,115% (inactive) and 103% (inactive)
same,growth,[16]; 10 µM unless noted,106% (inactive) and 121% (inactive) and 102% (inactive)
same,growth,[17]; 10 µM unless noted,105% (inactive) and 104% (inactive) and 100% (inactive)
same,growth,[18]; 10 µM unless noted,109% (inactive) and 98% (inactive) and 91.5% (inactive)
same,growth,[19],84.9% (inactive) and 124% (inactive) and 105% (inactive)
same,growth,[20]; 10 µM unless noted,111% (inactive) and 115% (inactive)
O=C(Nc1cccc(Br)c1)Oc1cccc2cccnc12,growth,[1]; 10 µM,106% (inactive)
same,growth,[1]; 100 µM,-21% (active)
same,growth,[2]; 10 µM,106% (inactive)
same,growth,[2]; 100 µM,63.1% (inactive)
same,growth,[3]; 10 µM,117% (inactive)
same,growth,[3]; 100 µM,84.9% (inactive)
same,growth,[4]; 10 µM,102% (inactive)
same,growth,[4]; 100 µM,50.1% (inactive)
same,growth,[6]; 10 µM,83% (inactive)
same,growth,[6]; 100 µM,49.2% (inactive)
same,growth,[7],-56.9% [100 µM] (active)
same,growth,[8]; 10 µM,99.1% (inactive)
same,growth,[8]; 100 µM,20.7% (inactive)
same,growth,[9]; 10 µM,94.9% (inactive)
same,growth,[9]; 100 µM,88.6% (inactive)
same,growth,[10]; 10 µM,117% (inactive)
same,growth,[10]; 100 µM,51.8% (inactive)
same,growth,[11]; 10 µM,115% (inactive)
same,growth,[11]; 100 µM,35.6% (inactive)
same,growth,[12]; 10 µM,109% (inactive)
same,growth,[12]; 100 µM,12.6% (inactive)
same,growth,[13]; 10 µM,114% (inactive)
same,growth,[13]; 100 µM,7.15% (active)
same,growth,[14]; 10 µM,98.4% (inactive)
same,growth,[14]; 100 µM,15.1% (inactive)
same,growth,[15]; 10 µM,106% (inactive)
same,growth,[15]; 100 µM,55.6% (inactive)
same,growth,[16]; 10 µM,107% (inactive)
same,growth,[16]; 100 µM,20.9% (inactive)
same,growth,[17]; 10 µM,97.4% (inactive)
same,growth,[17]; 100 µM,9.21% (active)
same,growth,[18]; 10 µM,97.1% (inactive)
same,growth,[18]; 100 µM,9.58% (active)
same,growth,[19],7.41% [100 µM] (active)
same,growth,[20]; 10 µM,99.4% (inactive)
same,growth,[20]; 100 µM,16% (inactive)
COc1ccc2nc3cc(Cl)ccc3c(NCCNc3c4ccc(Cl)cc4nc4ccc(OC)cc34)c2c1,growth,[1]; 10 µM unless noted,-73% (active)
same,growth,[2]; 10 µM unless noted,-54.7% (active)
same,growth,[3]; 10 µM unless noted,-86.6% (active)
same,growth,[4]; 10 µM unless noted,-80.4% (active)
same,growth,[5],-68.7% (active)
same,growth,[6]; 10 µM unless noted,-72.7% (active)
same,growth,[7],-90.7% (active)
same,growth,[8]; 10 µM unless noted,-74.5% (active)
same,growth,[9]; 10 µM unless noted,-88% (active)
same,growth,[10]; 10 µM unless noted,-74.9% (active)
same,growth,[11]; 10 µM unless noted,-95.4% (active)
same,growth,[12]; 10 µM unless noted,-52.7% (active)
same,growth,[13]; 10 µM unless noted,-77.4% (active)
same,growth,[14]; 10 µM unless noted,-78.9% (active)
same,growth,[15]; 10 µM unless noted,-93% (active)
same,growth,[16]; 10 µM unless noted,-82.6% (active)
same,growth,[17]; 10 µM unless noted,-93.2% (active)
same,growth,[18]; 10 µM unless noted,-85.5% (active)
same,growth,[19],-89.6% (active)
same,growth,[20]; 10 µM unless noted,-74.2% (active)
O=C(/C=C\c1ccccc1)N1c2ccccc2CC1c1c[nH]c2ccccc12 (stereo unspecified),growth,[1]; 10 µM unless noted,59.5% (inactive)
same,growth,[2]; 10 µM unless noted,67.3% (inactive)
same,growth,[3]; 10 µM unless noted,76.9% (inactive)
same,growth,[4]; 10 µM unless noted,57.1% (inactive)
same,growth,[5],70.1% (inactive)
same,growth,[6]; 10 µM unless noted,47.5% (inactive)
same,growth,[7],30.2% (inactive)
same,growth,[8]; 10 µM unless noted,64.5% (inactive)
same,growth,[9]; 10 µM unless noted,77.7% (inactive)
same,growth,[10]; 10 µM unless noted,56.6% (inactive)
same,growth,[11]; 10 µM unless noted,89.7% (inactive)
same,growth,[12]; 10 µM unless noted,65.9% (inactive)
same,growth,[13]; 10 µM unless noted,85.4% (inactive)
same,growth,[14]; 10 µM unless noted,60.8% (inactive)
same,growth,[15]; 10 µM unless noted,93.4% (inactive)
same,growth,[16]; 10 µM unless noted,75.2% (inactive)
same,growth,[17]; 10 µM unless noted,68.7% (inactive)
same,growth,[18]; 10 µM unless noted,95.1% (inactive)
same,growth,[19],88.8% (inactive)
same,growth,[20]; 10 µM unless noted,71.6% (inactive)
NC1=CC(=O)c2ccccc2C1=O,growth,[1]; 10 µM unless noted,40.2% (inactive)
same,growth,[2]; 10 µM unless noted,91.7% (inactive)
same,growth,[3]; 10 µM unless noted,97% (inactive)
same,growth,[4]; 10 µM unless noted,80.9% (inactive)
same,growth,[5],89.8% (inactive)
same,growth,[6]; 10 µM unless noted,91.4% (inactive)
same,growth,[7],89.4% (inactive)
same,growth,[8]; 10 µM unless noted,75.9% (inactive)
same,growth,[9]; 10 µM unless noted,105% (inactive)
same,growth,[10]; 10 µM unless noted,104% (inactive)
same,growth,[11]; 10 µM unless noted,63.8% (inactive)
same,growth,[12]; 10 µM unless noted,92.6% (inactive)
same,growth,[13]; 10 µM unless noted,38.8% (inactive)
same,growth,[14]; 10 µM unless noted,82.1% (inactive)
same,growth,[15]; 10 µM unless noted,100% (inactive)
same,growth,[16]; 10 µM unless noted,95.6% (inactive)
same,growth,[17]; 10 µM unless noted,69% (inactive)
same,growth,[18]; 10 µM unless noted,106% (inactive)
same,growth,[19],69% (inactive)
same,growth,[20]; 10 µM unless noted,83% (inactive)
